Compounds with a hit are over-represented: about 3.9% of the library has one in this group of screens.
p53null 32C kill = selectivity test: cytotoxicity in p53 null cells, permissive temperature; H1299-neo p53 null cells, ATP luminescence, 24 h, 32C; Potency, µM (highest dose often 46.1 µM), inactives show top-dose activity change, negative = cytotoxicity, hits mostly cytotoxic; 0.62% of 55,000 active; AID 903;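 also: potency is read from the fitted curve at half-maximal effect; 0% = DMSO only and -100% = full killing by 100 µM tamoxifen; nearly all actives have a fitted effect of over 55% in size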
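H1299-neo (p53 null) cells, 600/well, treated 24 h at 32C with compound up to 46 uM; ATPlite luminescence viability, normalized to DMSO and 100 uM tamoxifen; AC50 by Hill fit.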
p53null 39C tox = selectivity test: cytotoxicity in p53 null cells, nonpermissive temperature | H1299 p53-null (neo) cells, 39C, ATPlite viability, 24 h | Potency, µM (titrated, usually from 46.1 µM), without a hit: at the highest dose activity, negative = cell killing, hits mostly cytotoxic | 0.97% of 55,000 active | AID 904;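 also: potency is read from the fitted curve at half-maximal effect; 0% = DMSO only and -100% = full killing by 100 µM tamoxifen; nearly all actives have a fitted effect of over 50% in size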
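Temperature-shift cytotoxicity format: compound titrations on p53-null or A138V-expressing H1299 cells held 24 hr at 39C, cell ATP then measured, AC50 from Hill model.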
NTMT1 inh = blocks human N-terminal methyltransferase 1 activity. Q9BV86. NTMT1 MTase-Glo SAH luminescence, purified enzyme. Potency, µM (doses to about 114 µM), for inactives: top-dose activity change, negative = inhibition, hits mostly inhibitors. 2.5% of 59,000 active. AID 1645870;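 also: potency is read from the fitted curve at half-maximal effect; plate controls were DMSO vehicle for no effect and no enzyme for full effect; nearly all actives have a fitted effect of over 65% in size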
Target sequence (Q9BV86 whole entry, looked up): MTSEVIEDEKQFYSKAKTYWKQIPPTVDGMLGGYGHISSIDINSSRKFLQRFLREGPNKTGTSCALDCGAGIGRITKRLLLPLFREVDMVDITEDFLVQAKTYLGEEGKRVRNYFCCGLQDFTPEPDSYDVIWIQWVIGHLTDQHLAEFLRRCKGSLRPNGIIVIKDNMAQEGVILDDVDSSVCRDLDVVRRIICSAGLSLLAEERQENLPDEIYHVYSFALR
FH mod = Identification of activators of human fumarate hydratase by quantitative high-throughput screening; Fumarate hydratase, mitochondrial (Homo sapiens), P07954; FH coupled MDH/diaphorase resazurin fluorescence, 15 min; Potency, µM (titrated, usually from 79.9 µM), inactives show at the top dose activity change, negative = inhibition, usual class: inhibitors; 0.22% of 54,000 active; AID 1347055, 2019; also: potency is read from the fitted curve at half-maximal effect; % is scaled to controls: 0 for no effect and ±100 for the full control effect; the screen sought activators but most active calls are inhibition curves; nearly all actives have a fitted effect of over 45% in size
Sfp qHTS opt = inhibits purified B. subtilis Sfp PPTase | shares compounds with NTMT1 inh | purified Sfp PPTase enzyme activity, qHTS | Potency, µM (series often up to 114 µM), without a hit: at the highest dose activity change, negative = inhibition, usual class: inhibitors | 78% of 230 active | AID 540350
Bsub HM489 growth = B. subtilis HM489 growth inhibition; shares compounds with NTMT1 inh; B. subtilis HM489 (acpS-) growth, BacTiter-Glo, 5 h; Potency, µM (highest dose often 114 µM), for inactives: top-dose activity change, negative = inhibition, usual class: inhibitors; 50% of 220 active; AID 540353
Sfp PPTase gel = Sfp PPTase inhibition, gel-based detection | 54% of 220 active | AID 540355 | purified Sfp PPTase, gel-based product detection | Potency, µM (doses to about 250 µM), for inactives: top-dose activity change, negative = inhibition, usual class: inhibitors | shares compounds with NTMT1 inh
Sfp inh gel = confirmation of Bacillus subtilis Sfp PPTase inhibitors; shares compounds with NTMT1 inh; purified Sfp PPTase, gel-based product detection; Potency, µM (series often up to 250 µM), for inactives: at the highest dose activity change, negative = inhibition, actives largely listed as inhibitors; 90% of 45 active
Sfp inh SAR2 = inhibits B. subtilis Sfp PPTase in second SAR round | purified Sfp enzyme, PPTase activity, qHTS | 87% of 230 active | Potency, µM (top dose mostly 57.1 µM), without a hit: at the highest dose activity change, negative = inhibition, actives largely listed as inhibitors | shares compounds with NTMT1 inh
hGST A1-1 inh = counter-screen for Sfp PPTase inhibitors: hGST A1-1 inhibition; hGST A1-1 enzyme activity counter-screen, qHTS; Potency, µM (series often up to 114 µM), inactives show top-dose activity change, negative = inhibition, hits mostly inhibitors; 55 tested, under 10 active; shares compounds with NTMT1 inh
HSD17B4 inh = inhibits human HSD17B4, off-target for HPGD inhibitors. shares compounds with NTMT1 inh. purified HSD17B4, estradiol/NAD+, NADH fluorescence. Potency, µM (highest dose often 57.1 µM), without a hit: top-dose activity change, negative = inhibition, actives largely listed as inhibitors. 10% of 230 active. AID 743187
ALDH1A1 inh = ALDH1A1 (human) inhibition, HPGD counter-screen | Potency, µM (series often up to 57.1 µM), inactives show top-dose activity change, negative = inhibition, actives largely listed as inhibitors | 93% of 230 active | AID 743195 | shares compounds with NTMT1 inh | recombinant ALDH1A1, NADH fluorescence, propionaldehyde/NAD+
NNMT inh = blocks human NNMT methyltransferase | NNMT MTase-Glo luminescence, SAH detection | shares compounds with NTMT1 inh | 10% of 120 active | Potency, µM (highest dose often 57.1 µM), inactives show at the top dose activity, negative = inhibition, usual class: inhibitors | AID 1645878
Target sequence (P40261 whole entry, looked up): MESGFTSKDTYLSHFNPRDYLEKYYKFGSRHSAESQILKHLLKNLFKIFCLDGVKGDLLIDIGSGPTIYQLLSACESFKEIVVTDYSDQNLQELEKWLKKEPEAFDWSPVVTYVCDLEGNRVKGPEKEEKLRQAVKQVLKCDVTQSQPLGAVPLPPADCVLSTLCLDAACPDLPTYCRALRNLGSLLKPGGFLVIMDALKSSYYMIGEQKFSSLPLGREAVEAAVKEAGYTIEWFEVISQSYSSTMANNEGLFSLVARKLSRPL
An asterisk follows results filed as active; ! = not active in a repeat; [ ] = dose if it differs, or a comment. Calls follow the shape of the dose curve; as a rule, active = well fitted curve in the direction sought with a large enough effect; inconclusive = small, poorly fitted or top-dose-only effect, or another doubt; inactive = no such curve, though single readings can be large; an effect the other way counts as inactive or inconclusive.

NCC1OC(OC2C(O)[C@@H](OC3C(O)C(N)CC(N)C3OC3OC(CO)C(O)C(O)C3N)O[C@@H]2CO)C(N)C(O)C1O (stereo partly drawn) was read as FH mod -12%[53.3 µM].
Screening COC(=O)Cc1ccc(NC(=S)N2CCN(c3cccc(O)c3)CC2)cc1 returned p53null 32C kill -7%.
Cc1cc(C)nc(NC(=S)N2CCN(c3ccccn3)CC2)c1 was read as NTMT1 inh inconclusive, Sfp qHTS opt 3.7µM*!, Bsub HM489 growth inconclusive, Sfp PPTase gel 32µM*!, Sfp inh SAR2 16µM*, HSD17B4 inh -21% and ALDH1A1 inh 27µM*.
`Cc1cc(Cl)ccc1NC(=S)N1CCN(Cc2ccccc2)CC1` gave p53null 32C kill 6% and p53null 39C tox 14%[1.84 µM].
For CC(C)c1cc2c(c(O)c1O)[C@@]13CCCC(C)(C)[C@@H]1[C@H](OC3=O)C2=O the results were NTMT1 inh -10%[29.8 µM], FH mod inconclusive and NNMT inh inconclusive.
S=C(Nc1cc(Cl)ccn1)N1CCN(c2cccc(Cl)c2Cl)CC1 was read as NTMT1 inh inconclusive, Sfp qHTS opt 4.1µM*, Sfp inh SAR2 16µM*, hGST A1-1 inh -6%, HSD17B4 inh -13% and ALDH1A1 inh 6.8µM*.
For C(#Cc1nc2ncccc2nc1OCCN1CCCC1)c1ccccc1 the results were NTMT1 inh inconclusive and FH mod -2%.
Screening Cc1c(Cl)cccc1NC(=S)N1CCN(c2ncccn2)CC1 returned p53null 39C tox 26%.
`CCOC(=O)c1[nH]c2ccc(OC)cc2c1NC(=S)N1CCN(c2cccc(Cl)c2)CC1` gave p53null 32C kill -9% and p53null 39C tox -25%.
CN[C@@H]1[C@@H](O)[C@@H](O[C@@H]2[C@@H](O)[C@H](O[C@H]3O[C@@H]([C@@H](C)NC)CC[C@H]3N)[C@@H](N)C[C@H]2N)OC[C@]1(C)O was read as NTMT1 inh -1%[57.5 µM] and FH mod 6%.
O=C(c1ccc2c(c1)ncn2-c1ccccc1)N1CCCCC1 was read as NTMT1 inh 7%[57.5 µM].
OCCn1cc(-c2cnc3nnn(Cc4ccc5ncccc5c4)c3n2)cn1 was read as NTMT1 inh -2%[57.5 µM], FH mod -1% and NNMT inh -19%.
`Cc1cc(C)nc(NC(=S)N2CCN(c3ncccc3Cl)CC2)c1` gave NTMT1 inh inconclusive, Sfp qHTS opt 3.7µM*, Bsub HM489 growth -17%, Sfp PPTase gel inconclusive, Sfp inh SAR2 2µM*, HSD17B4 inh -17% and ALDH1A1 inh 19µM*.
`O=C1CCCC2=C1C(c1ccc(F)cc1)N=C(Nc1nc3ccccc3o1)N2` (stereo not drawn) gave NTMT1 inh 6%.
`CC(C)c1cc2c(c(O)c1O)[C@@]13CCCC(C)(C)C1[C@@H](O)[C@@H]2OC3=O` (stereo partly drawn) gave NTMT1 inh inconclusive, FH mod -9%[53.3 µM] and NNMT inh -10%[38.3 µM].
Cc1cc(C)nc(NC(=S)N2CCN(c3cnc4nccn4c3)CC2)c1 was read as NTMT1 inh inconclusive, Sfp qHTS opt 19µM*, Bsub HM489 growth inconclusive, Sfp PPTase gel -54%, Sfp inh SAR2 18µM*, HSD17B4 inh inconclusive and ALDH1A1 inh -154%.
Screening COc1ccc(-c2oc3ncnc(N)c3c2-c2ccc(NC(=O)Nc3cc(C(F)(F)F)ccc3F)cc2)cc1 returned NTMT1 inh -10% and FH mod 1%.
C[C@@H]1CCC/C=C/[C@H]2CC(=O)C[C@@H]2[C@@H](O)/C=C/C(=O)O1 was read as NTMT1 inh -19%[57.5 µM] and FH mod 0%.
For COc1ccnc(NC(=S)N2CCN(c3ccc(Cl)cc3Cl)CC2)c1 the results were NTMT1 inh inconclusive, Sfp qHTS opt 3µM*, Bsub HM489 growth 13µM*, Sfp PPTase gel 7.9µM*, Sfp inh gel 3.4µM*, Sfp inh SAR2 0.46µM*, hGST A1-1 inh 4%, HSD17B4 inh -6% and ALDH1A1 inh 4.3µM*.
`CC1(C)CCCC2(C)c3c4c(c(=O)oc(=O)c3=CCC12)=CCC1C(C)(C)CCCC41C` (stereo not drawn) gave NTMT1 inh 16%[29.8 µM] and FH mod 1%[53.3 µM].
Screening Cc1cc(C)nc(NC(=S)N2CCN(c3ccc(Cl)cc3Cl)CC2)c1 returned Sfp qHTS opt 1.2µM*, Bsub HM489 growth 8.3µM*, Sfp PPTase gel 3.2µM*, Sfp inh gel 3.8µM*, Sfp inh SAR2 1µM*, hGST A1-1 inh 2.4µM*, HSD17B4 inh 5% and ALDH1A1 inh 17µM*.
